The target in assay [1] is Cytochrome P450 3A4 (Homo sapiens) (UniProt P08684). Put plainly: qHTS Assay for Inhibitors and Substrates of Cytochrome P450 3A4 (AID 884). Note: % is set by controls: 0 for no effect and ±100 for the full control effect; nearly all actives have a fitted effect of over 50% in size. Summed up:
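20 nM human CYP3A4 with 25 uM Luciferin-PPXE (at KM) in 200 mM KPO4, preincubated 10 min with compound; NADPH regeneration started a 60 min RT reaction. Luciferin detected by luminescence, normalized to 57 uM ketoconazole as full inhibition.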

A short description of assay [2]: Confirmation and Secondary Assay for Modulators of Hemoglobin Beta Chain Splicing at IVS2 654 locus (AID 910).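 Note: HeLa cells stably carrying EGFP split by mutant beta-globin IVS2-654 intron; per-well total GFP intensity by laser scanning cytometry after 2-day treatment; % of control where 0% means no effect.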 Summed up:
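Readout: per-well total peak green fluorescence (488 nm ex, 500–520 nm em) from objects 5–250 µm, reflecting correct splicing of an EGFP-654 reporter. Compounds were applied for 2 days at 37 °C to overnight-plated HeLa EGFP-654 cells; controls were DMSO and 500 nM IVS2-654 PNA.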

A short description of assay [3]: Confirmation and Secondary Assay for Modulators of Hemoglobin Beta Chain Splicing at IVS2 705 locus (AID 930).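 Note: HeLa cells stably expressing the EGFP-705 splicing reporter; GFP fluorescence per well restored by corrected splicing of the IVS2-705 intron in EGFP; % of control where 0% means no effect.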 Summed up:
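Splice-correction reporter: EGFP cDNA split by beta-globin intron 2 bearing the 705 mutation, stably in HeLa. Compound incubation 2 days, 37C; fluorescent objects 5-250 µm summed per well.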

Assay [4] deals with Ubiquitin carboxyl-terminal hydrolase 1 (Homo sapiens) (UniProt O94782). Put plainly: Inhibitors of USP1/UAF1: Pilot qHTS (AID 504865).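 Note: rhodamine fluorescence freed from ubiquitin-rhodamine substrate followed over time; top concentration of the series differs between compounds; % is set by controls: 0 for no effect and ±100 for the full control effect; nearly all actives have a fitted effect of over 35% in size.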 Summed up: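 Deubiquitinase activity followed as kinetic rhodamine fluorescence release from 150 nM Ub-Rho. 1 nM USP1/UAF1 with compound, after 15 min room-temperature preincubation, in HEPES pH 7.8 buffer containing TCEP, EDTA, BSA and Tween-20.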
In general terms: Quantitative high-throughput screening tests each substance at several concentrations.

Assay [5] deals with Zika virus NS2B-NS3 protease. Put plainly: Primary screen GU AMC qHTS for Zika virus inhibitors (AID 1347154).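 Note: 0% = no-inhibitor control and -100% = no-enzyme control; nearly all actives have a fitted effect of over 70% in size.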 Summed up: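 Fluorogenic AMC-substrate cleavage by noncovalent NS2B-NS3 protease complex (25 nM, pH 8.0 Tris buffer with Tween 20) followed for 15 minutes at room temperature (~20% conversion). Percent inhibition from ex340/em450 signal change, fitted by 4-parameter Hill equation.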

The nature of assay [6]: Primary qHTS for small molecule stabilizers of the endoplasmic reticulum resident proteome: Secreted ER Calcium Modulated Protein (SERCaMP) assay (AID 1508630). Note: % is set by controls: 0 for no effect and ±100 for the full control effect. Summed up:
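GLuc-SERCaMP-expressing SH-SY5Y cells, pretreated 16 h with compound, are challenged with thapsigargin to empty ER calcium stores; after 4 h, coelenterazine is added directly to the medium and luminescence is imaged.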

Assay [7] deals with Glucocorticoid receptor (Homo sapiens) (UniProt P04150). Put plainly: GR-EFC Redistribution (AID 451; calls by dose curve; note: potency is the fitted concentration of half-maximal effect). The conditions noted are these: CHO-K1 GR-EFC translocation, beta-gal luminescence, 2 h. Summed up: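 Translocation of GR-ED fusion to nuclear EA restores b-gal, read by luminescence after 1 h room-temperature detection. Engineered CHO-K1 biosensor cells, 1,000/well, exposed 2 h at 37 C to titrations up to 46 uM final.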

The target in assay [8] is DNA dC->dU-editing enzyme APOBEC-3G (Homo sapiens) (UniProt Q9HC16). Put plainly: qHTS for inhibitors of Vif-A3G interactions: Validation (AID 588379). Note: 0% is about no effect. Summed up:
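HeLa cells stably expressing Vif and A3G-eYFP, 700 cells/well, incubated overnight at 37 deg C, then exposed to compound overnight at 37 deg C. Inhibition of Vif-mediated degradation read as increased yellow fluorescence (Ex 488/Em 500-530) by laser-scanning cytometry.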

Assay [9] addresses Glucocorticoid receptor (Homo sapiens) (UniProt P04150). Put plainly: GR-GFP Redistribution (AID 450;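 active = compounds whose dose series gives a full or clear partial fitted curve of increased nuclear translocation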; note: potency is the fitted concentration of half-maximal effect). The conditions noted are these: U2OS GR-GFP nuclear translocation, laser cytometry, 2 h.
Assay [10] deals with 3',5'-cyclic-AMP phosphodiesterase 4B (Homo sapiens) (UniProt Q07343). Put plainly: qHTS Assay for Inhibitors of PDE-IV (AID 607; active = well fitted activation curve with a large enough effect in the main read-out, with a control signal flat, not every such curve was filed as active; note: % of control where 0% means no effect). Summed up:
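The readout is membrane depolarisation from a cAMP-sensing CNG channel, detected with a potential dye at ex 535/em 590. Cells were HEK293-derived (endogenous PDE-IV) at 1000 cells/well, titrated up to 22.9 uM final.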

Assay [11] deals with Cytochrome P450 2C9 (Homo sapiens) (UniProt P11712). Put plainly: qHTS Assay for Inhibitors and Substrates of Cytochrome P450 2C9 (AID 883). Note: potency is the fitted concentration of half-maximal effect; nearly all actives have a fitted effect of over 60% in size. Summed up:
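Luminescent read-out of deoxyluciferin hydroxylation, normalized to 57uM sulphaphenazole (AC100). Reaction: 10nM enzyme, 100uM Luciferin-H (equal to KM), 25mM KPO4, 10 min compound preincubation, then 60 min with NADPH regeneration, both at 37C.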

The target in assay [12] is Cytochrome P450 2C19 (Homo sapiens) (UniProt P33261). Put plainly: qHTS Assay for Inhibitors and Substrates of Cytochrome P450 2C19 (AID 899). Note: potency is the fitted concentration of half-maximal effect; nearly all actives have a fitted effect of over 60% in size. Summed up:
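Luminescence readout of luciferin formed from 10uM Luciferin-H EGE (KM level) by 5 nM CYP2C19 in 50mM KPO4. 60 min NADPH-driven reaction at 37C after 10 min compound preincubation; data scaled to 57uM ketoconazole inhibition.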

Assay [13] addresses Cytochrome P450 1A2 (Homo sapiens) (UniProt P05177). Put plainly: p450-cyp1a2 (AID 410; calls by dose curve;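 note: -100% = full effect of reference inhibitor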). Summed up:
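Inhibition was calculated relative to 57 uM furafylline (full inhibition). The reaction used human CYP1A2 at 20nM with Luciferin-ME at its Km, 100uM, driven by an NADPH-regenerating system for 60 min at room temperature.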

The target in assay [14] is Mitogen-activated protein kinase 10 (Mus musculus) (UniProt Q61831). Put plainly: JNK3 AlphaScreen Assay (AID 530; active = well fitted curve in either direction with a large enough effect, not every such curve was filed as active;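 note: kinase came from lysate of stimulated human HepG2 cells; signal reports phosphorylation of biotinylated GST-cJun 1-79 at Ser73 with 10 µM ATP; % is set by controls: 0 for no effect and ±100 for the full control effect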). Summed up: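 Room-temperature AlphaScreen kinase assay; pre-activated HepG2 lysate as JNK3 source, biotin-GST-cJun(1-79) substrate, 10 uM ATP, compound 15 min preincubation.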
A general note: Alpha assays give light when donor and acceptor beads are brought close together.

Assay [15] in a line: qHTS Assay for Lipid Storage Modulators (AID 1519; calls by dose curve; for activity change, negative = inhibition: % is set by controls: 0 for no effect and ±100 for the full control effect). The conditions noted are these: Drosophila S3 cells, BODIPY lipid droplet/cell ratio, laser cytometry, cells loaded with oleic acid. Summed up: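 Cells seeded at 5,000 per well were treated with compounds over a concentration series and loaded with oleic acid (400 uM, as added). Lipid droplet fluorescence (488 nm excitation, 500-530 nm channel) was read by laser-scanning cytometry and normalized to 20 uM Triacsin C.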

A short description of assay [16]: NCATS anti-infectives library activity on HEK293 viability as a counter-qHTS vs the C. elegans viability qHTS (AID 1745854).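 Note: HEK293 cells exposed to compounds for 24 hr before the viability read; % is set by controls: 0 for no effect and ±100 for the full control effect.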 Summed up: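 Cytotoxicity in human HEK293 cells is measured by ATP-dependent CellTiter-Glo luminescence following a 24 hr incubation with titrated library compounds at 37C. Top final concentration is 41.7 uM.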
For assay [17], the target named is Cytochrome P450 3A4 (Homo sapiens) (UniProt P08684). Put plainly: qHTS Assay for Activators of Cytochrome P450 3A4 (AID 885). Note: nearly all actives have a fitted effect of over 65% in size. Summed up:
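Steps: enzyme/substrate mix dispensed; compound added, 10 min RT; NADPH regeneration solution added, 60 min RT; luciferin detection buffer stops reaction; 20 min later luminescence measured.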

Records with an inconclusive call do not appear. Active and inactive are the calls of the source. Unless noted, calls come from the whole dose curve; as a rule, active = well fitted curve in the direction sought with a large enough effect; inconclusive = small, poorly fitted or top-dose-only effect, or another doubt; inactive = no such curve, though single readings can be large; an effect the other way counts as inactive or inconclusive.

Chain of Glucocorticoid receptor (Homo sapiens) (P04150 whole entry, looked up, the tested form may be a part): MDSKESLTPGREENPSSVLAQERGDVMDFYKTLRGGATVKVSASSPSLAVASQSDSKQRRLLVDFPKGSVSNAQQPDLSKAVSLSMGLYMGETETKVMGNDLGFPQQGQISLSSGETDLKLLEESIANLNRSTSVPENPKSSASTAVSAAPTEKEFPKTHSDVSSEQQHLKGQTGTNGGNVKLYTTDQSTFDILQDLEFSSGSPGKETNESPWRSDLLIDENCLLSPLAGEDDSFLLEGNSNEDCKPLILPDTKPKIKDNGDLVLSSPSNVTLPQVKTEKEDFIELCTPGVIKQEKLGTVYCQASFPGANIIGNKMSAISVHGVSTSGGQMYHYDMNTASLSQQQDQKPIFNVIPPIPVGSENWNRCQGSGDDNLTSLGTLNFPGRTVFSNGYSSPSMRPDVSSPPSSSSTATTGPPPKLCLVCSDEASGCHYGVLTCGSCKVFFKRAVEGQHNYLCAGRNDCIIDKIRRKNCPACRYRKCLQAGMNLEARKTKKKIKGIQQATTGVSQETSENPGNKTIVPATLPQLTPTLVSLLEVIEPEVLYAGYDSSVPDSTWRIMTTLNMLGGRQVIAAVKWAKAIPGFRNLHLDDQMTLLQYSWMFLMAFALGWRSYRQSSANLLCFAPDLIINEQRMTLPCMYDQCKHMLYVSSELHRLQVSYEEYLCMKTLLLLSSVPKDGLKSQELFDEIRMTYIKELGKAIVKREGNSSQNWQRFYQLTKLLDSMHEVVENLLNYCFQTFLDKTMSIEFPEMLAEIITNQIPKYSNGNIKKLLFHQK
Chain of Cytochrome P450 3A4 (Homo sapiens) (P08684 whole entry, looked up): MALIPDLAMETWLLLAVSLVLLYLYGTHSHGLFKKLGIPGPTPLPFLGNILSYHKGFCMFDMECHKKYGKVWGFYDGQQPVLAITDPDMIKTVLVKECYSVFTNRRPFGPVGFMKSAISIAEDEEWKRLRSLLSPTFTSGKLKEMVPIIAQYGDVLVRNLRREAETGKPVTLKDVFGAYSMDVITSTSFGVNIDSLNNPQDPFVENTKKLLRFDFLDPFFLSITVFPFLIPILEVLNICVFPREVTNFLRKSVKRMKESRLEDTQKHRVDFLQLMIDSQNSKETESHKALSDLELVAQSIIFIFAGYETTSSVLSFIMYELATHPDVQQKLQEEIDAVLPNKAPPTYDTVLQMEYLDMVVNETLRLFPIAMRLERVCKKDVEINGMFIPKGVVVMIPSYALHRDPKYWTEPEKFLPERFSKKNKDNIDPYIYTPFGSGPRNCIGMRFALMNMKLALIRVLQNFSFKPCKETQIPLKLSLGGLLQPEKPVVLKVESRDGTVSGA
Chain of DNA dC->dU-editing enzyme APOBEC-3G (Homo sapiens) (Q9HC16 whole entry, looked up): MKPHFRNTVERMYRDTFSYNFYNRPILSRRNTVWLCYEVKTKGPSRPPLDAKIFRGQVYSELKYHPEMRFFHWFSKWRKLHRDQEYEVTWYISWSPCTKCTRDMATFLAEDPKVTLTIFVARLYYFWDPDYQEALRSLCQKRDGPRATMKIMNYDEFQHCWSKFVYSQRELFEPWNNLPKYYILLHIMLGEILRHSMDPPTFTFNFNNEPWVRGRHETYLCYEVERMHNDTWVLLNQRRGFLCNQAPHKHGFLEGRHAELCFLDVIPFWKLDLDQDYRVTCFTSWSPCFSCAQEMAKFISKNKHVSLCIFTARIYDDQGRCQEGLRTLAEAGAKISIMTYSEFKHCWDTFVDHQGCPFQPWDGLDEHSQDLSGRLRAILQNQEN
Chain of Ubiquitin carboxyl-terminal hydrolase 1 (Homo sapiens) (O94782 whole entry, looked up): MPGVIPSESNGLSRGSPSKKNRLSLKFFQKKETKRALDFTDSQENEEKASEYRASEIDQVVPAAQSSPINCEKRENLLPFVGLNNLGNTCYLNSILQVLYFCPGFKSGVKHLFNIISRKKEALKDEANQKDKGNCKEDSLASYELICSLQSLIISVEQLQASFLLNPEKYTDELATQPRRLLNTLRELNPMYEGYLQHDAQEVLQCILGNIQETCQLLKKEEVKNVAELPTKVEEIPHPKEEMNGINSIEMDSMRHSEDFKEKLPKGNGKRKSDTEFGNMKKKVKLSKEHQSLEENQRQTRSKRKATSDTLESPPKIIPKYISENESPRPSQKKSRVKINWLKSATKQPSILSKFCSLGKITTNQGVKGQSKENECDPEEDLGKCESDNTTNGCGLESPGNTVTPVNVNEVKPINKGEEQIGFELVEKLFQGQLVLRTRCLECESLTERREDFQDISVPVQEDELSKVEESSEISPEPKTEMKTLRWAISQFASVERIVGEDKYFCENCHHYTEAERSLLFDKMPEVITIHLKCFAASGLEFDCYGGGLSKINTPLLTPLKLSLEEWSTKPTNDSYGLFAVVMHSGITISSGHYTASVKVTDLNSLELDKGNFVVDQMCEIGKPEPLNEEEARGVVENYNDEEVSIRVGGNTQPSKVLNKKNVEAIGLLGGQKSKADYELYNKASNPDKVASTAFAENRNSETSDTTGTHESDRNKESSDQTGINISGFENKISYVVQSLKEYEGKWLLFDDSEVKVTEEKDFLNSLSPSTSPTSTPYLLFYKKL
Chain of 3',5'-cyclic-AMP phosphodiesterase 4B (Homo sapiens) (Q07343 whole entry, looked up): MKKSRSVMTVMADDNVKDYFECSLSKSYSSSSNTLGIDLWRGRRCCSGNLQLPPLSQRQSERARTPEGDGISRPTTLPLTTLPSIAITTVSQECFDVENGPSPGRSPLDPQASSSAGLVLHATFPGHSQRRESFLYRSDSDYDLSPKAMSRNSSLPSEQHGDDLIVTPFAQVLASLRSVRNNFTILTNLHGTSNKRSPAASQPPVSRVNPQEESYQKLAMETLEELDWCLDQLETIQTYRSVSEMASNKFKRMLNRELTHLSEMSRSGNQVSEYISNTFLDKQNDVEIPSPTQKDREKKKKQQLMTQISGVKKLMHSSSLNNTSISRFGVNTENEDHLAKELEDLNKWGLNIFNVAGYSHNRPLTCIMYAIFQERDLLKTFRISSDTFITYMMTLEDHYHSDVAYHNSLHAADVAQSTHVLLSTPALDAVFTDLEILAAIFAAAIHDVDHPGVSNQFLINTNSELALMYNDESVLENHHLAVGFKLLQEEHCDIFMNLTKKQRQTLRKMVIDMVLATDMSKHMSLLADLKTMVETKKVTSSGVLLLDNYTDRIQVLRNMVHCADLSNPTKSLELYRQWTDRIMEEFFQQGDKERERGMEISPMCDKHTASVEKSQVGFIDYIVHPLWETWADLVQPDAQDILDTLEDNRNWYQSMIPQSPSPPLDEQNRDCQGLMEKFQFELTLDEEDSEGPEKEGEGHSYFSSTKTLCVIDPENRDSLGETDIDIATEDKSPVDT
Chain of Cytochrome P450 1A2 (Homo sapiens) (P05177 whole entry, looked up): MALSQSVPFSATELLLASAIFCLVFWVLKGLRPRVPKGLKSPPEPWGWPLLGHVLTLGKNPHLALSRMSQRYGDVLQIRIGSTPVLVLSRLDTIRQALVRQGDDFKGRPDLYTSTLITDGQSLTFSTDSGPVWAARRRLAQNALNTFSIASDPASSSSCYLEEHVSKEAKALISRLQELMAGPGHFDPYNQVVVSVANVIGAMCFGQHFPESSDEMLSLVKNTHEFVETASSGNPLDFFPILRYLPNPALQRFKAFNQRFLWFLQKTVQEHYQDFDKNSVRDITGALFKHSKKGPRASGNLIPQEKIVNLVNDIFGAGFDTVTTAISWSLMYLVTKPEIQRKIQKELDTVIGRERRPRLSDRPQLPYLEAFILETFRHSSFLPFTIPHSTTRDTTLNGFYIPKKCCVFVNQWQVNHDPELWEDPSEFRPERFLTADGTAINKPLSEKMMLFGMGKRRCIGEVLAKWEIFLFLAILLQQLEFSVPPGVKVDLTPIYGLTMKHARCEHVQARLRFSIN
Chain of Cytochrome P450 2C19 (Homo sapiens) (P33261 whole entry, looked up): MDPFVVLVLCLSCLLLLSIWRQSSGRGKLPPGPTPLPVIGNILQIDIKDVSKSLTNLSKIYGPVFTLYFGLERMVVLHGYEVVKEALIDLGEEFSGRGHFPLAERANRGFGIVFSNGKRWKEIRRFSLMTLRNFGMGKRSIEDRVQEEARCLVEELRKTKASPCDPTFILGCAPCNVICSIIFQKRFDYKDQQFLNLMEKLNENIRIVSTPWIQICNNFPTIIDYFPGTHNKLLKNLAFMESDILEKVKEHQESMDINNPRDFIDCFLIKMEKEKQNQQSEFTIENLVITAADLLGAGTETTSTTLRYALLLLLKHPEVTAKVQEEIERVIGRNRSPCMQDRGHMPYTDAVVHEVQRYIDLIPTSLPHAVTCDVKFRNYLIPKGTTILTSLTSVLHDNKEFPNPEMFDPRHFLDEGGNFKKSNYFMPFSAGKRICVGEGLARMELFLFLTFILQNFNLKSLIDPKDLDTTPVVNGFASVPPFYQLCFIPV
Chain of Cytochrome P450 2C9 (Homo sapiens) (P11712 whole entry, looked up): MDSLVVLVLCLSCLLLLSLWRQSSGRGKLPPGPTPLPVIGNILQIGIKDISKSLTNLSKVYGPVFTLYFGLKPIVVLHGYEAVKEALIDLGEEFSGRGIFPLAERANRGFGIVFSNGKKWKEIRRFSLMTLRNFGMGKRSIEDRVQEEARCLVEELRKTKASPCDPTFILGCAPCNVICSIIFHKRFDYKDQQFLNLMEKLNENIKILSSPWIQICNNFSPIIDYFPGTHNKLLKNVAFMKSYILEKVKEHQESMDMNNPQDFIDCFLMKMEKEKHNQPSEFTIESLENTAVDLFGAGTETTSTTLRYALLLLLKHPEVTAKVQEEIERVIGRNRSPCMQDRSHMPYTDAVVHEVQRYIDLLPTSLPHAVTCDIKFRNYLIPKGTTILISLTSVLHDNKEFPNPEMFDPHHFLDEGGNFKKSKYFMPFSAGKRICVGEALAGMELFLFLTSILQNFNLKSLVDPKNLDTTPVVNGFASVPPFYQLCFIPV

`CC(C)=CCC/C(C)=C/CC/C(C)=C/CC/C(C)=C/CO`: the Potency result in assay [1], in assay [4], in assay [5] and in [6] was “inactive” throughout. Besides, the compound was classed as inactive in [2] and in [3].

For the compound `CN1c2cc3c(cc2N=C(c2ccc(C(=O)O)cc2)c2ccccc21)C(C)(C)CCC3(C)C`, the Potency result in assay [1], in assay [5] and in assay [6] was “inactive” in each case.

For the compound `NCCCCCCNS(=O)(=O)c1ccc2c(Cl)cccc2c1`, the Potency in assay [7] was > 46 µM (inactive). The Potency result in assay [8], in assay [5] and in assay [6] was “inactive” in each case.

With `Cc1c(C(=O)NN2CCOCC2)nn(-c2ccc(Cl)cc2Cl)c1-c1ccc(I)cc1`, the Potency in [9] was > 46 µM (inactive); in assay [7], > 46 µM (inactive); in [11] it was 6.31 µM (active); in assay [12] it was 7.94 µM (active). Moreover, the Potency entry in assay [10], in assay [8], in [5] and in assay [6] was “inactive” each time.

`OC[C@H]1NC[C@H](O)[C@@H](O)[C@H]1O`: the Potency result in [13], in assay [14], in assay [10], in [4], in [8] and in [5] was “inactive” each time. Also, the Potency in [9] and in assay [7] was > 46 µM (inactive) throughout. In addition, the activity change, negative = inhibition in assay [15] (at 57.5 µM (top of the series)) is -0.744% (inactive). Moreover, the max response in [15] (measured here: cell count channel max response) amounted to 30%; in assay [15] (measured here: lipid channel max response), 27.8%. In addition, in assay [16], the outcome was inactive.

Consider `COc1cc(C=O)c([N+](=O)[O-])cc1OC`, for which the Potency entry in [17], in assay [5] and in [6] was “inactive” each time.

Source of the values: PubChem BioAssay (NCATS).
